# Source: PubChem BioAssay (National Center for Advancing Translational Sciences (NCATS))
# HBB splicing = qHTS Assay for Modulators of Hemoglobin Beta Chain Splicing | actives 0.06% (n = 65,000) | HBB splicing reporter cell assay, activation; EGFP reporter with mutant IVS2-654 intron; response scale: normalised to 500 nM splice-correcting PNA | AID 925, 2007 | Potency, µM (titrated, usually from 46.1 µM), for inactives: top-dose activation, hits mostly activators; also: potency is read from the fitted curve at half-maximal effect; 0% is about no effect
#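 HeLa cells stably expressing EGFP interrupted by mutant beta-globin intron 2 (IVS2-654), 500/well in 2% FCS. Treated with compound for 2 days at 37C. Splicing correction scored as total well GFP intensity (488 nm excitation, 500-520 nm emission); 500 nM antisense PNA served as control.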
# UbGFP stabilizer = Ubiquitin-GFP Assay. Ubiquitin-GFP reporter cells, proteasome inhibition, GFP fluorescence; response scale: untreated = 0%, 10 µM MG-132 = 100%. Potency, µM (series often up to 45.9 µM), for inactives: at the highest dose activation (GFP accumulation), most hits filed as activators. 67,000 tested, under 10 active; active = well fitted activation curve with a large enough effect, not every such curve was filed as active; inconclusive = small, poorly fitted or top-dose-only effect, or another doubt; inactive = no such curve, though single readings can be large or run the other way; also: potency is read from the fitted curve at half-maximal effect
#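 Proteasome blockade was scored as a rise in GFP-expressing U2OS cells carrying a ubiquitin(G76V)-GFP construct, imaged after 4 hr compound treatment at 37 °C across a 46 uM–2.9 nM series.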
# PK Bst = Pyruvate Kinase | purified pyruvate kinase, luminescence ATP production; ribose 5-phosphate activator present at AC10 | Potency, µM | actives 1.2% (n = 51,000) | AID 361, 2006; in the data active = potency below about 11 µM; inconclusive = mostly about 12 µM to 25 µM;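 the screen sought inhibitors and activators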;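 also: potency is read from the fitted curve at half-maximal effect; scaled between full activation by ribose 5 phosphate and full inhibition by luteolin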
# USP2a inh = qHTS Assay for Inhibitors of Ubiquitin-specific Protease USP2a; actives 0.1% (n = 60,000); Potency, µM (top dose mostly 38.3 µM), inactives show at the highest dose activity change, negative = inhibition, most hits filed as inhibitors; USP2a enzymatic assay, qHTS inhibition; AID 927, 2007; also: potency is read from the fitted curve at half-maximal effect; nearly all actives have a fitted effect of over 60% in size
# Target sequence (O75604 whole entry, looked up): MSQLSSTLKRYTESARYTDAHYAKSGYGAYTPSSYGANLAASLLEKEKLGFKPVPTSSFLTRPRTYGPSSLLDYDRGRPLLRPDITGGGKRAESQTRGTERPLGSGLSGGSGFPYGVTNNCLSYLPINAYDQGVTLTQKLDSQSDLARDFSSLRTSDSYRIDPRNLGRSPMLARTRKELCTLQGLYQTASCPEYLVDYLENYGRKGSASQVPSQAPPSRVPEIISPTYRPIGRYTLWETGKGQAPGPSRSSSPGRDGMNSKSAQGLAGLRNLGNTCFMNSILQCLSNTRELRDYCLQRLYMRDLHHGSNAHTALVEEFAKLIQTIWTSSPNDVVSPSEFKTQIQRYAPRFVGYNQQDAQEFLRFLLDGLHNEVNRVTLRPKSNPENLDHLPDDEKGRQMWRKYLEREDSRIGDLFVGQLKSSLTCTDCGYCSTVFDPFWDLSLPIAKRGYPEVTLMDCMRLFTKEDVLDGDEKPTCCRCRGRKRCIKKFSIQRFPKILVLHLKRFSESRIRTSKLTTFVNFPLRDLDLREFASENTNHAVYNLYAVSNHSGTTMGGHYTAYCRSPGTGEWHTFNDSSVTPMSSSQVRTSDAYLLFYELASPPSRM
#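 USP2 core (20nM final) preincubated 30 min RT with compound, then Ub-PLA2 20nM and NBD C6-HPC 20uM final added; buffer 20mM Tris-HCl pH 8.0, 2mM CaCl2. Fluorescence Ex 460/Em 535 read at 0 and 2.5 h; normalized to NEM.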
# Hsp90 Hop PPI = qHTS Assay for Disrupters of an Hsp90 Co-Chaperone Interaction; Hsp90 C-terminal peptide / TPR2A (Hop) interaction, human; AlphaScreen TPR2A-His6 binding biotin-Hsp90 C-terminal peptide; Potency, µM (highest dose often 57 µM), for inactives: top-dose activity change, negative = inhibition; actives 0.44% (n = 71,000); AID 595, 2007; active = well fitted curve in either direction with a large enough effect; inconclusive = small, poorly fitted or top-dose-only effect, or another doubt; also: potency is read from the fitted curve at half-maximal effect; % is scaled to controls: 0 for no effect and ±100 for the full control effect
# Epigenetic mod = qHTS Assay for Epigenetic Modulators | AID 597, 2007 | actives 0.09% (n = 68,000) | mouse C127i GFP locus derepression, cytometry, 30 h | Potency, µM (titrated, usually from 46.1 µM), for the others: at the highest dose GFP derepression (activation); also: % of control where 0% means no effect
#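 Derepression screen: silenced CMV-GFP reporter in murine C127i cells, 30 h compound incubation at 37 C, washed cells imaged by laser-scanning cytometer to enumerate GFP-expressing objects of 20 to 120 um.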
# Numbers without * were called inactive; u = inconclusive; x = no result shown; [ ] = dose if it differs, or a comment. Sampled rows, rich in hits. Any-hit rate of the full collection: about 1.3%. Unless noted, calls follow the shape of the dose curve; as a rule, active = well fitted curve in the direction sought with a large enough effect; inconclusive = small, poorly fitted or top-dose-only effect, or another doubt; inactive = no such curve, though single readings can be large; an effect the other way counts as inactive or inconclusive.
SMILES,HBB splicing,UbGFP stabilizer,PK Bst,USP2a inh,Hsp90 Hop PPI,Epigenetic mod
CC1(C)OCC(CSC2=C(SCC3COC(C)(C)O3)C(=O)c3ncccc3C2=O)O1 (stereo not given),u,x,x,x,16µM*,x
CSc1ccc2c(c1)N(CCCN(C)C)c1ccccc1S2,3%[9.22 µM],3%[9.17 µM],x,x,-8%[11 µM],2%[9.22 µM]
COc1ccc(OC2C=CC(c3ccccc3)OC2CO)cc1 (stereo not given),-1%[9.22 µM],x,x,x,x,x
O=c1oc2c3c4c(cc2cc1-c1nc2ccccc2[nH]1)CCCN4CCC3,0.79µM*,13%,x,78%,8%,1%
C[C@@]1(CO)[C@H](O)CC[C@]2(C)[C@@H]1CC[C@H]1C[C@H]3C[C@]12CC[C@]3(O)COC(=O)CN,5%[9.22 µM],-5%[9.17 µM],x,x,0%[11 µM],-2%[9.22 µM]
CNc1ccc(O)cc1,-1%,x,x,x,-6%,x
N#CC1=C(SCC(=O)c2ccc(Cl)cc2)NC2=C(C(=O)CCC2)C1c1ccco1 (stereo not given),x,x,x,x,x,10µM*
COc1ccc(C2C(C#N)=C(N)N3C(=C2C#N)Sc2ccccc23)cc1 (stereo not given),28%,15%,x,12%,5%,13µM*
Cc1ccc(CSc2nnc(-c3cccs3)n2C)cc1,-1%,0%,>57,10%,-1%,-1%
O=C(c1ccc2c3c(cccc13)CC2)N1CCN(c2ncccn2)CC1,0%,-1%,6*,22%,-3%,0%
COc1cccc(-c2cc3nc(-c4ccccc4)cc(N4CCC5(CC4)OCCO5)n3n2)c1,0%[57.5 µM],5%,x,1%,20µM*,0%
Cc1ccc(-c2cn3nc(C)c(C)nc3n2)cc1,-3%[0.369 µM],x,5.5*,9%,-2%,-2%
OC[C@@H]1O[C@@H](n2cnc3c(NCc4ccco4)ncnc32)[C@H](O)[C@H]1O,x,9%,x,x,-5%,-2%[9.22 µM]
CCSc1nnc(NC(=O)c2cccc(OCc3c(C)noc3C)c2)s1,0%[57.5 µM],-6%,>57,17%,6%,0%
O=C(O)[C@H]([C@H]1NCCS1)N1Cc2ccccc2C1,5%[9.22 µM],3%[9.17 µM],x,x,2%[11 µM],-3%[9.22 µM]
COc1ccc(-c2coc3ccc(O[C@@H]4O[C@@H](COC(C)=O)[C@@H](OC(C)=O)[C@@H](OC(C)=O)[C@H]4OC(C)=O)cc3c2=O)cc1,x,10%,x,x,5%,0%[9.22 µM]
O=C(c1cnccn1)N1CCC2(CC1)CN(Cc1ccccc1)C2,-1%,-7%,x,9%,-6%,0%[9.22 µM]
COc1ccccc1-n1cc(C(=O)NCC(=O)N2CCN(c3ccccn3)CC2)c2ccccc2c1=O,-3%,5%,u,23%,-3%,2%
c1ccc(-c2noc(-c3cccc4ccccc34)n2)nc1,1%,-5%,9.6*,14%,-7%,0%
COC(=O)[C@@H]1C[C@H]1[C@@H](NC(=O)OCc1ccccc1)c1ccccc1,1%,x,x,x,-3%,x
CNc1nc(-c2ccc(Cl)cc2)cs1,0%[57.5 µM],2%,8.1*,0%,-4%,-2%
CCOc1ccc(OCc2cccc(C(=O)N3CCOCC3)c2)cc1,0%,-4%,8.5*,10%,0%,0%
Clc1ccc(-c2nnc3sc(Cc4cccs4)nn23)c(Cl)c1,x,x,9.5*,x,x,2%[20.6 µM]
O=C(CN1C(=O)c2cccc3cccc1c23)Nc1ccc2c(c1)OCO2,0%,-3%,1.9*,19%,3%,1%
N[C@H](CCCP(=O)(O)O)C(=O)O,1%,-1%,x,0%,-1%,0%
SMILES,HBB splicing,UbGFP stabilizer,PK Bst,USP2a inh,Hsp90 Hop PPI,Epigenetic mod
O=S1(=O)c2cccc3cccc(c23)N1Cc1ccc(-c2nnco2)cc1,-3%,1%,1.5*,34%,19%,-2%
CN1CCc2c(cc(O)c(O)c2Cl)[C@H](c2cccc(Cl)c2)C1,1%,-2%,x,19%,13µM*,-1%
NS(=O)(=O)c1ccc(NCc2nc3ccccc3[nH]2)cc1,0%[9.22 µM],-6%[9.17 µM],x,x,3%[11 µM],0%[9.22 µM]
COc1ccc(S(=O)(=O)N2CCN(c3cc(-c4ccccc4)nc4ncnn34)CC2)cc1,-2%,0%,>57,25%,-1%,-3%
N[C@@H](Cc1c[nH]c2ccccc12)C(=O)NCC(=O)O,x,-5%,x,x,-4%,-2%[9.22 µM]
CO[C@@H]1/C=C\O[C@]2(C)Oc3c(C)c(O)c4c(O)c(cc(O)c4c3C2=O)NC(=O)/C(C)=C\C=C/[C@H](C)[C@@H](O)[C@H](C)[C@H](O)[C@H](C)[C@H](OC(C)=O)[C@@H]1C,2%[9.22 µM],-7%[9.17 µM],x,x,-6%[11 µM],0%[9.22 µM]
CC1=C(\C=C/C(C)=C/C=C\C(C)=C\C(=O)Nc2ccc(O)cc2)C(C)(C)CCC1,4%,-3%,x,x,-19%,0%
N#Cc1ccc(CN2CCC3(CC2)CCN(C(=O)c2cc(C(F)(F)F)cc(C(F)(F)F)c2)CC3)cc1,3%,-2%,x,109%,-7%,1%[9.22 µM]
COc1ccc(NC(=O)/C=C\c2ccc(Cl)cc2)cc1,-2%,16%,x,-15%,15%,-1%
CCOC(=O)C1CCN(Cc2ccc(O)c3ncccc23)CC1,x,0%,>57,10%,5µM*,u
Oc1ccc(Nc2nc(-c3ccc(O)cc3)cs2)cc1,0%,3%,8*,u,-27%,5%
COc1cccc(C(=O)Nc2ccc(NC(=O)C(C)(C)C)cn2)c1,0%[57.5 µM],-5%,3.7*,-1%,1%,4%
O=[N+]([O-])c1cc(N(CCO)CCO)ccc1NCCO,0%,x,x,x,-21%,x
COc1ccccc1-c1nn2c(-c3ccco3)nnc2s1,x,x,8.2*,x,x,-4%[20.6 µM]
N[C@@H](C(=O)O)[C@@H]1C[C@H]1C(=O)O,0%,0%,x,x,-4%,-1%
Cc1cc(N2CCC(C)CC2)n2ncc(-c3ccccc3)c2n1,0%[1.84 µM],0%,u,-6%,u,0%
CCCSc1nnc2n(C)c(=O)c3c4c(sc3n12)CCC4,x,x,4.7*,x,x,-3%[20.6 µM]
COc1ccc(CCNc2oc(Cc3cccc4ccccc34)nc2C#N)cc1OC,2%[0.369 µM],x,9.9*,12%,u,-2%
c1ccc(-c2ccc(-c3nc(-c4ccccn4)no3)cc2)cc1,-1%,-3%,x,x,9%,0%
Oc1ccc(/C=C\c2cc(O)cc(O)c2)cc1,1%[20.6 µM],0%,x,u,-9%,-1%
